Drawing on PubChem BioAssay (NCATS), this text covers Potency, outcome and activity change, negative = cell killing for 25 compounds.

Each structure is given as a SMILES string. Results filed as inconclusive are left out. Unmarked numbers belong to inactive results. Activity calls are given as the source filed them. The call rests on the fitted dose curve; in most records, active means well fitted curve in the direction sought with a large enough effect; inconclusive means small, poorly fitted or top-dose-only effect, or another doubt; inactive means no such curve, though single readings can be large; an effect the other way counts as inactive or inconclusive.

Assay [1] is described as follows: Primary qHTS for inhibitors of nuclear receptor binding SET domain protein 2 (NSD2) in an isogenic RCH-ACV NSD2 p.E1099K mutant (9B) (AID 1645876). On the technique in general: In qHTS, concentration-response curves come from the screen itself.
Assay [2] in a line: Primary qHTS for inhibitors of nuclear receptor binding SET domain protein 2 (NSD2) in an RCH-ACV wild type WT cells (2C) (AID 1645877).
Further: nearly all actives have a fitted effect of over 70% in size.
On the % scale 0 is the no-effect control and ±100 the full control effect.

Turning to `O=C(/C=C/c1ccc(O)cc1)OCC1=CC2OC(=O)C3=CO[C@@H](O[C@@H]4O[C@H](CO)[C@@H](O)[C@H](O)[C@H]4O)[C@H]1[C@@H]32` (stereo not given in full), the Potency result in assay [1] and in assay [2] was “inactive” each time.

In the case of `CCC(C)/C=C(C)/C=C/C1=CC2=C(Cl)C(=O)C(C)(OC(C)=O)C(=O)C2=CN1C1CCCCN(C(CCC(N)=O)C(=O)O)C1=O` (stereo not given), the Potency result in assay [1] and in assay [2] was “inactive” in each case.

For the compound `OCC1OC(Oc2cc(O)c3c(c2)OC(c2ccc(O)cc2)C(O)C3)C(O)C1O` (stereo not given), the Potency entry in assay [1] and in assay [2] was “inactive” in each case.

As to `COC(=O)[C@]12C(=O)C(C)=C(O)[C@@]1(C)C(C)=CC1[C@@]34CC[C@@H](OC(C)=O)C(C)(C)C3[C@H](C[C@]12C)OC4=O` (stereo not given in full), the Potency entry in assay [1] and in assay [2] was “inactive” in each case.

As to `CC1=C(C)C(=O)OC(C(C)(O)C2CCC3C4CC=C5CC(OC6OC(COC7OC(CO)C(O)C(O)C7O)C(O)C(O)C6O)CC(O)C5(C)C4CCC32C)C1` (stereo not given), the Potency result in assay [1] and in assay [2] was “inactive” in each case.

For the compound `CO/N=C(/C(=O)N[C@@H]1C(=O)N2C(C(=O)O)=C(CSC(=O)c3ccco3)CS[C@H]12)c1csc(N)n1`, the Potency entry in assay [1] and in assay [2] was “inactive” each time.

`Cc1cc(O)cc(Oc2cc(C)c(C(=O)O)c(O)c2)c1`: the Potency entry in assay [1] and in assay [2] was “inactive” throughout.

Consider `CC12CCC3C(C)(C)C(O)CCC3(C)C1Cc1c(oc(C(=O)O)cc1=O)O2` (stereo not given), for which the Potency result in assay [1] and in assay [2] was “inactive” throughout.

On to `COc1cc([C@H]2OC[C@]3(OC(C)=O)[C@@H](c4ccc(O[C@@H]5O[C@H](CO)[C@@H](O)[C@H](O)[C@H]5O)c(OC)c4)OC[C@H]23)ccc1O`, for which the Potency result in assay [1] and in assay [2] was “inactive” throughout.

Turning to `CCC(C)(O)C(O)C(=O)OCc1ccc(O[C@@H]2O[C@H](CO)[C@@H](O)[C@H](O)[C@H]2O)cc1` (stereo not given in full), the Potency result in assay [1] and in assay [2] was “inactive” in each case.

As to `C=C[C@H]1[C@H](O[C@@H]2O[C@H](CO)[C@@H](O)[C@H](O)[C@H]2O)OC=C2C(=O)OCC[C@]21O`, the Potency result in assay [1] and in assay [2] was “inactive” in each case.

In the case of `C[C@]12CCC[C@](C)(C(=O)O)C1CCC13C=C(CO)C(CCC12)C3` (stereo not given in full), the Potency entry in assay [1] and in assay [2] was “inactive” throughout.

For `C/C(=C/CCC(CO)C1CCC2(C)C3CCC4C(C)(C)C(OC5OC(CO)C(O)C(O)C5O)CC(O)C45CC35CCC12C)COC1OC(CO)C(O)C(O)C1O` (stereo not given), the Potency entry in assay [1] and in assay [2] was “inactive” in each case.

For `COc1ccc(C(O[C@@H]2O[C@H](CO)[C@@H](O)[C@H](O)[C@H]2O)C(CO)Oc2ccc(/C=C/CO)cc2OC)cc1O` (stereo not given in full), the Potency result in assay [1] and in assay [2] was “inactive” each time.

With `CC[C@H]1OC(=O)[C@H](C)[C@@H](OC2C[C@@](C)(OC)[C@@H](O)[C@H](C)O2)[C@H](C)[C@@H](OC2O[C@H](C)C[C@H](NC)[C@H]2O)[C@](C)(O)C[C@@H](C)CN(C)[C@H](C)[C@@H](O)[C@]1(C)O` (stereo not given in full), the Potency entry in assay [1] and in assay [2] was “inactive” throughout.

As for `C=CC(C)(C)C1(CC2NC(=O)C3CCCN3C2=O)C(=O)Nc2cc3c(cc21)C=CC(C)(C)O3` (stereo not given), the Potency result in assay [1] and in assay [2] was “inactive” throughout.

For `C/C=C/C=C/C(CC(=O)O)Nc1ccc(C=O)cc1` (stereo not given), the Potency entry in assay [1] and in assay [2] was “inactive” each time.

Consider `O=C(/C=C/c1ccccc1)OCC1=CC[C@@H]2C(C(=O)O)=CO[C@@H](O[C@@H]3O[C@H](CO)[C@@H](O)[C@H](O)[C@H]3O)[C@H]12`, for which the Potency entry in assay [1] and in assay [2] was “inactive” throughout.

Regarding `CC[C@H](/C=C/[C@@H](C)[C@H]1CC[C@H]2[C@@H]3CC=C4C[C@@H](O)CC[C@]4(C)[C@H]3CC[C@]12C)C(C)C`, the outcome in assay [1] and in assay [2] was “inactive [at 4.96 µM]” throughout.

For `CC(CCC1(O)OC2CC3C4CCC5CC(O[C@@H]6O[C@H](CO)[C@@H](O)[C@H](O)[C@H]6O[C@@H]6OC[C@@H](O)[C@H](O)[C@H]6O)C(O)CC5(C)C4CCC3(C)C2C1C)CO[C@@H]1O[C@H](CO)[C@@H](O)[C@H](O)[C@H]1O` (stereo not given in full), the outcome in assay [1] and in assay [2] was “inactive [at 9.23 µM]” in each case.

Regarding `C=C1CC23CC1(O)CCC2C1=CC2OC(=O)C(C)(C2O)C1C3C(=O)O` (stereo not given), the Potency result in assay [1] and in assay [2] was “inactive” throughout.

Take `C=C1CCC2(OC1)OC1CC3C4CC=C5CC(O)CC(O[C@@H]6OC[C@@H](O)[C@H](O)[C@H]6O)C5(C)C4CCC3(C)C1(O)C2C` (stereo not given in full): the Potency result in assay [1] and in assay [2] was “inactive” in each case.

`Cc1nnc(C(C)C)n1C1CC2CCC(C1)N2CCC(NC(=O)C1CCC(F)(F)CC1)c1ccccc1` (stereo not given): the Potency result in assay [1] and in assay [2] was “inactive” throughout.

As for `C=CC(C)(C)O[C@@H]1O[C@H](CO[C@@H]2OC[C@](O)(CO)[C@H]2O)[C@@H](O)[C@H](O)[C@H]1O`, the Potency result in assay [1] and in assay [2] was “inactive” in each case.

On to `CC1(C)CC2C3=CCC4C5(C)CCC(OC6OC(CO)C(O)C(OC7OC(CO)C(O)C(OC8OC(CO)C(O)C(OC9OC(COC%10OC(CO)C(O)C(O)C%10O)C(O)C(O)C9O)C8O)C7O)C6O)C(C)(C)C5CCC4(C)C3(C)CCC2(C(=O)O)CC1O` (stereo not given), for which the outcome in assay [1] was “inactive [at 9.23 µM]”. In addition, the activity change, negative = cell killing in assay [2] was 4.6% [at 9.23 µM].
